# Tested on: PC9
# Assay: area under confluence curve of compound monotherapy; compare to DMSO control AUC of the same experiment (AUC (confluence x time, arbitrary))
# Details: 5 nM; DMSO control AUC in same experiment: 29563
# Procedure: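 compare to DMSO control AUC of the same experiment; Monotherapy arm of the osimertinib DTP screen: EGFR-mutant NSCLC cells were treated with the test compound alone at a fixed dose (highest dose with <50% inhibition of parental cells, or 1 uM), then switched to drug-free medium at the DTP stage. IncuCyte confluence was tracked and AUC computed in Prism. AUC scale depends on experiment duration, so each row carries the same-experiment DMSO control AUC (monotherapy activity = DMSO AUC minus monotherapy AUC). The monotherapy value is shared between screen formats.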
row,SMILES,area under confluence curve
1,NC(=O)Nc1cc(-c2cccc(F)c2)sc1C(=O)N[C@H]1CCCNC1,26800

# Same assay, conditions: 10 nM; DMSO control AUC in same experiment: 21341
row,SMILES,area under confluence curve
1,CC(=O)Nc1cccc(-n2c(=O)n(C3CC3)c(=O)c3c(Nc4ccc(I)cc4F)n(C)c(=O)c(C)c32)c1 [Trametinib],20400
2,Cn1cc(CNCC2CCN(c3ncc(C(=O)NO)cn3)CC2)c2ccccc21 [Quisinostat],17400

# Same assay, conditions: 10 nM; DMSO control AUC in same experiment: 27958
row,SMILES,area under confluence curve
1,Cn1cc(CNCC2CCN(c3ncc(C(=O)NO)cn3)CC2)c2ccccc21 [Quisinostat],20800

# Same assay, conditions: 10 nM; DMSO control AUC in same experiment: 30002
row,SMILES,area under confluence curve
1,Cn1cc(CNCC2CCN(c3ncc(C(=O)NO)cn3)CC2)c2ccccc21 [Quisinostat],29800

# Same assay, conditions: 10 nM; DMSO control AUC in same experiment: 49189
row,SMILES,area under confluence curve
1,CC(=O)Nc1cccc(-n2c(=O)n(C3CC3)c(=O)c3c(Nc4ccc(I)cc4F)n(C)c(=O)c(C)c32)c1 [Trametinib],49600

# Same assay, conditions: 30 nM; DMSO control AUC in same experiment: 27958
row,SMILES,area under confluence curve
1,Cc1nc(Nc2ncc(C(=O)Nc3c(C)cccc3Cl)s2)cc(N2CCN(CCO)CC2)n1 [Dasatinib],22500

# Same assay, conditions: 30 nM; DMSO control AUC in same experiment: 28243
row,SMILES,area under confluence curve
1,Cc1nc(Nc2ncc(C(=O)Nc3c(C)cccc3Cl)s2)cc(N2CCN(CCO)CC2)n1 [Dasatinib],18100

# Same assay, conditions: 100 nM; DMSO control AUC in same experiment: 20347
row,SMILES,area under confluence curve
1,Cc1nc(Nc2n[nH]c3c2CN(C(=O)N[C@H](CN(C)C)c2ccccc2)C3(C)C)c2sccc2n1,22800

# Same assay, conditions: 100 nM; DMSO control AUC in same experiment: 21913
row,SMILES,area under confluence curve
1,Nc1ccc(/C=C/C(=O)NCc2cc3cc(-c4ccc(C(=O)N5CCC(F)(F)CC5)cc4)cc(-c4ccc(F)cc4)c3o2)cn1,22800

# Same assay, conditions: 100 nM; DMSO control AUC in same experiment: 22064
row,SMILES,area under confluence curve
1,C=CCn1c(=O)c2cnc(Nc3ccc(N4CCN(C)CC4)cc3)nc2n1-c1cccc(C(C)(C)O)n1,21300

# Same assay, conditions: 100 nM; DMSO control AUC in same experiment: 28334
row,SMILES,area under confluence curve
1,CNC(=O)c1cccc(-c2ccc3c(N4CCOC[C@@H]4C)nc(N4CCOC[C@@H]4C)nc3n2)c1,24900

# Same assay, conditions: 100 nM; DMSO control AUC in same experiment: 30604
row,SMILES,area under confluence curve
1,C=CCn1c(=O)c2cnc(Nc3ccc(N4CCN(C)CC4)cc3)nc2n1-c1cccc(C(C)(C)O)n1,30700

# Same assay, conditions: 300 nM; DMSO control AUC in same experiment: 19076
row,SMILES,area under confluence curve
1,COc1nnc2ccc(N3CCC(c4ccc(OCCN5CCN(C)C(=O)[C@H]5C)cc4)CC3)nn12,19200

# Same assay, conditions: 300 nM; DMSO control AUC in same experiment: 19507
row,SMILES,area under confluence curve
1,CN1CCN(CCOc2cc(OC3CCOCC3)c3c(Nc4c(Cl)ccc5c4OCO5)ncnc3c2)CC1 [Saracatinib],16000

# Same assay, conditions: 300 nM; DMSO control AUC in same experiment: 20197
row,SMILES,area under confluence curve
1,Nc1nc(Nc2ccc3c(c2)CCC(N2CCCC2)CC3)nn1-c1cc2c(nn1)-c1ccccc1CCC2 (stereo not given),19600

# Same assay, conditions: 300 nM; DMSO control AUC in same experiment: 21594
row,SMILES,area under confluence curve
1,COc1nnc2ccc(N3CCC(c4ccc(OCCN5CCN(C)C(=O)[C@H]5C)cc4)CC3)nn12,20500

# Same assay, conditions: 300 nM; DMSO control AUC in same experiment: 28243
row,SMILES,area under confluence curve
1,CN1CCN(CCOc2cc(OC3CCOCC3)c3c(Nc4c(Cl)ccc5c4OCO5)ncnc3c2)CC1 [Saracatinib],24000

# Same assay, conditions: 300 nM; DMSO control AUC in same experiment: 30008
row,SMILES,area under confluence curve
1,Nc1nc(Nc2ccc3c(c2)CCC(N2CCCC2)CC3)nn1-c1cc2c(nn1)-c1ccccc1CCC2 (stereo not given),28200

# Same assay, conditions: 300 nM; DMSO control AUC in same experiment: 30578
row,SMILES,area under confluence curve
1,NC1(C(=O)N[C@@H](CCO)c2ccc(Cl)cc2)CCN(c2nc[nH]c3nccc2-3)CC1 [Capivasertib],29000

# Same assay, conditions: 300 nM; DMSO control AUC in same experiment: 31840
row,SMILES,area under confluence curve
1,COc1nnc2ccc(N3CCC(c4ccc(OCCN5CCN(C)C(=O)[C@H]5C)cc4)CC3)nn12,31700
2,NC1(C(=O)N[C@@H](CCO)c2ccc(Cl)cc2)CCN(c2nc[nH]c3nccc2-3)CC1 [Capivasertib],30700

# Same assay, conditions: 300 nM; DMSO control AUC in same experiment: 43316
row,SMILES,area under confluence curve
1,NC1(C(=O)N[C@@H](CCO)c2ccc(Cl)cc2)CCN(c2nc[nH]c3nccc2-3)CC1 [Capivasertib],42700

# Same assay, conditions: 300 nM; DMSO control AUC in same experiment: 44384
row,SMILES,area under confluence curve
1,COc1nnc2ccc(N3CCC(c4ccc(OCCN5CCN(C)C(=O)[C@H]5C)cc4)CC3)nn12,39700

# Same assay, conditions: 1000 nM; DMSO control AUC in same experiment: 18733
row,SMILES,area under confluence curve
1,O=C(N[C@@H](C1CC1)C(F)(F)F)c1cc(-c2cnn3cc(-c4ccc(F)cc4)cnc23)cs1,18000

# Same assay, conditions: 1000 nM; DMSO control AUC in same experiment: 21594
row,SMILES,area under confluence curve
1,O=C([C@@H](Cc1cccc(C(F)(F)F)c1)NS(=O)(=O)c1cc(F)c2c(c1)CCNC2)N1CCCC1,20800

# Same assay, conditions: 1000 nM; DMSO control AUC in same experiment: 22064
row,SMILES,area under confluence curve
1,O=C(c1cc(Cc2n[nH]c(=O)c3ccccc23)ccc1F)N1CCN(C(=O)C2CC2)CC1 [Olaparib],20000
2,C[C@@H](Oc1cc(-c2cnn(C3CCNCC3)c2)cnc1N)c1c(Cl)ccc(F)c1Cl [Crizotinib],21100

# Same assay, conditions: 1000 nM; DMSO control AUC in same experiment: 27958
row,SMILES,area under confluence curve
1,CN1CCN(c2nc(C3=C(c4c[nH]c5ccccc45)C(=O)NC3=O)c3ccccc3n2)CC1 [Sotrastaurin],27000

# Same assay, conditions: 1000 nM; DMSO control AUC in same experiment: 28684
row,SMILES,area under confluence curve
1,COc1cc2nc(C)nc(N[C@H](C)c3cc(N)cc(C(F)(F)F)c3)c2cc1O[C@H]1CCOC1,28300

# Same assay, conditions: 1000 nM; DMSO control AUC in same experiment: 29345
row,SMILES,area under confluence curve
1,Cc1cc(Nc2ncnc3ccc(NC4=NC(C)(C)CO4)cc23)ccc1Oc1ccn2ncnc2c1 [Tucatinib],29400

# Same assay, conditions: 1000 nM; DMSO control AUC in same experiment: 30002
row,SMILES,area under confluence curve
1,Cc1cc(Nc2ncnc3ccc(NC4=NC(C)(C)CO4)cc23)ccc1Oc1ccn2ncnc2c1 [Tucatinib],30200

# Same assay, conditions: 1000 nM; DMSO control AUC in same experiment: 30326
row,SMILES,area under confluence curve
1,CCN(c1cc(-c2ccc(CN3CCOCC3)cc2)cc(C(=O)NCc2c(C)cc(C)[nH]c2=O)c1C)C1CCOCC1 [Tazemetostat],29400

# Same assay, conditions: 1000 nM; DMSO control AUC in same experiment: 30578
row,SMILES,area under confluence curve
1,Cc1nc2nc(C)c(O[C@@H]3CCN(c4ccc(-c5ccc(CN6CCOCC6)nn5)cc4)C3)c(C)n2n1,30800

# Same assay, conditions: 1000 nM; DMSO control AUC in same experiment: 30604
row,SMILES,area under confluence curve
1,O=C(c1cc(Cc2n[nH]c(=O)c3ccccc23)ccc1F)N1CCN(C(=O)C2CC2)CC1 [Olaparib],30200

# Same assay, conditions: 1000 nM; DMSO control AUC in same experiment: 31219
row,SMILES,area under confluence curve
1,CN(C)C/C=C/C(=O)Nc1ccc(C(=O)Nc2cccc(Nc3ncc(Cl)c(-c4c[nH]c5ccccc45)n3)c2)cc1,31000

# Same assay, conditions: 1000 nM; DMSO control AUC in same experiment: 31239
row,SMILES,area under confluence curve
1,O=C(CCCCCCC(=O)Nc1ccccc1)NO [Vorinostat],29400

# Same assay, conditions: 1000 nM; DMSO control AUC in same experiment: 31840
row,SMILES,area under confluence curve
1,CCOC(=O)c1ccnc(CNCC(=O)N(CC)CCN(C)C)c1,30800

# Same assay, conditions: 1000 nM; DMSO control AUC in same experiment: 48219
row,SMILES,area under confluence curve
1,O=C(CCCCCCC(=O)Nc1ccccc1)NO [Vorinostat],47800

# Same assay, conditions: 1000 nM; DMSO control AUC in same experiment: 72888
row,SMILES,area under confluence curve
1,CCn1cc(-c2cccc(C(F)(F)F)c2)c2sc(C(=N)NC3CCS(=O)(=O)CC3)cc2c1=O,73000
